Active and inactive are the calls of the source. How the source made its calls: active means hit-call score of the fitted dose curve at least 0.9, where 1 is the maximum; inactive means score below 0.9.
Columns and labels:
[1] = ATG_E_Box_CIS: Attagene CIS-FACTORIAL HepG2 Assay for human Enhancer Box (E-box) (AID 2282936); details: HepG2 E-box cis-reporter transcription, actives raise or lower the signal
Summary of the method: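 Cells: HepG2 (human liver), transient MRTU transfection. Exposure 24 h. RNA → oligo(dT) RT → PCR → 6-FAM label → HpaI → CE. Activity fitted both directions relative to DMSO.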

[2] = ATG_M_61_CIS: Attagene CIS-FACTORIAL HepG2 Assay for M61 Transcription Factor (Internal Marker) (AID 2282937); details: HepG2 Attagene CIS-FACTORIAL M61 internal marker reporter; actives raise or lower the signal
Summary of the method: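 Using transiently transfected HepG2 liver cells, reporter transcript levels were assessed 24 h post-dosing by RT-PCR and capillary electrophoresis. Changes in either direction were fitted relative to DMSO controls.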

[3] = ATG_EGR_CIS: Attagene CIS-FACTORIAL HepG2 Assay for human Early Growth Response 1 (EGR1) (AID 2282938); details: HepG2 Attagene CIS-FACTORIAL EGR reporter mRNA; actives raise or lower the signal
Summary of the method: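 Fluorescent capillary-electrophoresis signal of reporter cDNA fragments serves as read-out. HepG2 cells bear transiently transfected cis-promoter reporter units and are exposed 24 h; gain- or loss-of-signal is fitted against DMSO.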

[4] = ATG_M_19_CIS: Attagene CIS-FACTORIAL HepG2 Assay for M19 Transcription Factor (Internal Marker) (AID 2282939); details: HepG2 Attagene CIS-FACTORIAL M19 internal marker reporter; actives raise or lower the signal
Summary of the method: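 HepG2, MRTU transient transfection, 24 h dosing. Total RNA → RT-PCR → 6-FAM primer extension → HpaI digest → CE fluorescence. Bidirectional curve fit, DMSO negative control.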

[5] = ATG_ERE_CIS: Attagene CIS-FACTORIAL HepG2 Assay for Estrogen Response Element (ERE) (AID 2282940); details: HepG2 ERE cis-reporter, Attagene RNA transcript; actives raise or lower the signal
Summary of the method: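 After a 24 h chemical treatment, RNA from reporter-transfected HepG2 cells is reverse-transcribed, PCR-amplified and fluorescently labelled. Fragments separated by capillary electrophoresis give reporter signal; DMSO serves as negative control.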

[6] = ATG_FoxO_CIS: Attagene CIS-FACTORIAL HepG2 Assay for human Forkhead box O (FoxO) (AID 2282943); details: HepG2 Attagene cis-reporter, FoxO element, mRNA; actives raise or lower the signal
Summary of the method: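 Human hepatoma HepG2 cells carry transiently introduced reporter transcription units controlled by cis promoter elements. Chemical treatment lasted 24 h, and mRNA signal was compared with DMSO.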

[7] = ATG_GATA_CIS: Attagene CIS-FACTORIAL HepG2 Assay for human GATA Binding Protein (AID 2282944); details: HepG2 GATA cis-element reporter, Attagene multiplex mRNA; actives raise or lower the signal
Summary of the method: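 Cells: HepG2, transiently transfected with cis-regulated reporter transcription units. Exposure: 24 h. Detection: RT-PCR plus capillary electrophoresis of FAM-labeled fragments. Analysis: bidirectional, DMSO as baseline.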

[8] = ATG_GLI_CIS: Attagene CIS-FACTORIAL HepG2 Assay for human Zinc Finger Protein GLI1 (AID 2282945); details: HepG2, Attagene cis-factorial reporter mRNA, GLI element; actives raise or lower the signal
Summary of the method: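 Bidirectional curve fits relative to DMSO, using reporter mRNA levels from RT-PCR plus capillary electrophoresis. Cells were HepG2 transiently carrying cis-regulated reporter constructs, harvested 24 h after dosing.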

[9] = ATG_Ets_CIS: Attagene CIS-FACTORIAL HepG2 Assay for human Erythroblast Transformation Specific (ETS) (AID 2282941); details: HepG2 ETS cis-reporter transcription, actives raise or lower the signal
Summary of the method: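 Steps: transfect HepG2 with multiple reporter units; treat compound 24 h; isolate RNA, DNase-treat, reverse-transcribe; PCR-amplify, label with 6-FAM, digest with HpaI; separate by capillary electrophoresis. Activity fitted both directions versus DMSO.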

[10] = target: Hepatocyte nuclear factor 3-beta (Homo sapiens) (UniProt Q9Y261); test: ATG_FoxA2_CIS: Attagene CIS-FACTORIAL HepG2 Assay for human Forkhead box A2 (FOXA2) (AID 2282942); details: HepG2 cis-reporter transcription factor activity, 24 h; actives raise or lower the signal
Chain of Hepatocyte nuclear factor 3-beta (Homo sapiens) (Q9Y261 whole entry, looked up, the tested form may be a part): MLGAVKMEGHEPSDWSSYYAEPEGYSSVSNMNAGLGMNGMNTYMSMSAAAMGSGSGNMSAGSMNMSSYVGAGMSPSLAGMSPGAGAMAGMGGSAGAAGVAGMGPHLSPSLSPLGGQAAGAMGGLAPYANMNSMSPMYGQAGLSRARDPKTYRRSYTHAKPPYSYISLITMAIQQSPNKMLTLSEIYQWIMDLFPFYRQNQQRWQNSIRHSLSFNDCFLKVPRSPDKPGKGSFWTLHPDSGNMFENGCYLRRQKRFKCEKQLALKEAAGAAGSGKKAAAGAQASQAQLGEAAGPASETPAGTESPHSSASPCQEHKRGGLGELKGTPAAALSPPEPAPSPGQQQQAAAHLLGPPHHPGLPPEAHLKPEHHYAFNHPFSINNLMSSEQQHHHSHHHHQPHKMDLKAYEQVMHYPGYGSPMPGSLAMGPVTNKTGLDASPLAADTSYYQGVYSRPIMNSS
Summary of the method: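 Fluorescence signal of reporter cDNA fragments, separated by capillary electrophoresis, reflects endogenous transcription factor activity in transfected HepG2 after 24 h. Both increases and decreases fitted against DMSO.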

Measured: AC50

O=P(O)(O)Oc1ccccc1
not listed: [9] | [10]
inactive: all other assays above

CCCCCC/C=C\CCCCCCCC(=O)O
not listed: [3] | [10]
inactive: all other assays above

NC(=O)N=NC(N)=O
not listed: [3] | [10]
inactive: all other assays above

O=C(O)Cc1c(Cl)ccc(Cl)c1Cl
not listed: [7] | [9]
inactive: all other assays above

COc1ccc2nc(N)sc2c1
not listed: [3] | [9]
inactive: all other assays above

CCCCCCCC(C)=O
not listed: [3]
inactive: all other assays above

O=C(Cl)c1cc(C(=O)Cl)cc(C(=O)Cl)c1
active: [1] 138 µM
not listed: [3] | [7]
inactive: all other assays above

C=CC(=O)OCCC(=O)O
not listed: [3]
inactive: all other assays above

Cn1c([N+](=O)[O-])cnc1COC(N)=O
not listed: [3]
inactive: all other assays above

N#CCc1ccc(Cl)cc1Cl
not listed: [3] | [9]
inactive: all other assays above

CCCCCC/C=C/C=O
not listed: [5]
inactive: all other assays above

CC(=O)Oc1ccc(C)cc1
not listed: [3]
inactive: all other assays above

O=Cc1ccc(CO)o1
not listed: [7] | [9]
inactive: all other assays above

OCCN(CCO)c1ccccc1
not listed: [3] | [10]
inactive: all other assays above

O=C1CC2CC1C1CCCC21 (stereo not drawn)
active: [5] 19.8 µM
not listed: [3]
inactive: all other assays above

CCc1nccnc1C
not listed: [3]
inactive: all other assays above

COCCCOCCCOC
not listed: [3]
inactive: all other assays above

CC1(C)O[C@@H]2C[C@H]3[C@@H]4C[C@H](F)C5=CC(=O)C=C[C@]5(C)[C@@]4(F)[C@@H](O)C[C@]3(C)[C@]2(C(=O)CO)O1
active: [5] 4.27 µM
not listed: [3]
inactive: all other assays above

NC(CO)(CO)CO
not listed: [3]
inactive: all other assays above

O=C1CCCCCN1SSN1CCCCCC1=O
active: [1] 182 µM | [8] 155 µM
not listed: [3]
inactive: all other assays above

CC1=NN(c2cc(S(=O)(=O)O)ccc2Cl)C(=O)C1N=Nc1ccccc1 (stereo not drawn)
not listed: [3]
inactive: all other assays above

OC1CCCCCCCCCCC1
active: [5] 26.4 µM
not listed: [3] | [7]
inactive: all other assays above

CC(C)(Oc1ccc(C2CC2(Cl)Cl)cc1)C(=O)O (stereo not drawn)
not listed: [3]
inactive: all other assays above

CC(=O)C=CC1C(C)=CCC(C)C1(C)C (stereo not drawn)
not listed: [3] | [10]
inactive: all other assays above

CC(C)=CCC/C(C)=C\C#N
not listed: [9] | [10]
inactive: all other assays above

CC(=O)OC1C2(C)CCC(C2)C1(C)C (stereo not drawn)
not listed: [3]
inactive: all other assays above

CC(C)c1ccc(C=O)cc1
not listed: [9] | [10]
inactive: all other assays above

CC(=O)OCc1ccco1
not listed: [9] | [10]
inactive: all other assays above

CC(C)CC(O)Cc1ccccc1 (stereo not drawn)
not listed: [3]
inactive: all other assays above

O=C(Oc1ccccc1)c1ccc2ccccc2c1O
active: [1] 37.2 µM | [3] 48.7 µM | [5] 31.2 µM
not listed: [9] | [10]
inactive: all other assays above

CC(C)c1ccc2c(c1)CC[C@H]1[C@](C)(CN)CCC[C@]21C
active: [7] 5.79 µM
not listed: [3]
inactive: all other assays above

CCO[Si](CCCN=C=O)(OCC)OCC
not listed: [3]
inactive: all other assays above

CCCCCCCCc1ccc(Nc2ccc(CCCCCCCC)cc2)cc1
not listed: [3]
inactive: all other assays above

NC(=O)C1CO1 (stereo not drawn)
not listed: [3]
inactive: all other assays above

O=C(Nc1ccccc1)c1ccccc1O
active: [5] 63.1 µM | [9] 100 µM
not listed: [3] | [10]
inactive: all other assays above

O=C(Nc1ccccc1SSc1ccccc1NC(=O)c1ccccc1)c1ccccc1
active: [8] 100 µM
not listed: [3]
inactive: all other assays above

CCOc1nc(F)cc2nc(S(=O)(=O)Nc3c(Cl)cccc3C(=O)OC)nn12
not listed: [3] | [10]
inactive: all other assays above

CC(=O)[C@@]1(O)CC[C@H]2[C@@H]3C[C@H](C)C4=CC(=O)C=C[C@]4(C)[C@@]3(F)[C@@H](O)C[C@@]21C
not listed: [3]
inactive: all other assays above

O=C(c1ccc(O)cc1)c1ccc(O)cc1O
active: [5] 0.84 µM
not listed: [9]
inactive: all other assays above

O=C(O)c1cc2ccccc2nc1C(=O)O
not listed: [3]
inactive: all other assays above
